Mm-Cpn inhibitor: M. maripaludis TRiC chaperonin inhibition | purified Mm-Cpn ATPase, ADP Transcreener TR-FRET | Potency, µM (doses to about 76.9 µM), for inactives: top-dose activity, negative = inhibition, actives largely listed as inhibitors | 0.031% of 330,000 active; also: potency is read from the fitted curve at half-maximal effect; nearly all actives have a fitted effect of over 80% in size
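25 nM Mm-CPN + cpd, 10 min 37°C; + 10 uM ATP, 30 min 37°C; buffer 30 mM Tris pH 7.4, 100 mM KCl, 5 mM MgCl2, 1 mM DTT; Transcreener ADP HTRF detection 30 min RT.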
CCT chaperon mod: modulators of cytosolic chaperonin (CCT/TRiC) activity; purified chaperonin ATPase assay, HTRF ADP detection, 30 min; activity change, % (no concentration beside the values), hits read low; 0.3% of 360,000 active; AID 651819; in the data active = activity change below about -30%
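Enzyme 40 or 20 nM (batch-dependent) in Tris pH 7.4/KCl/MgCl2/DTT; cpd 76 uM single point; ATP 10 uM; 30 min 37 °C; Transcreener ADP HTRF detection, 30 min RT; ratio 665/615.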
VDR inh: blocks the human vitamin D receptor; AID 504847; VDR-SRC2-3 peptide fluorescence polarization, 2 h; Potency, µM, inactives show max response, negative = inhibition, usual class: inhibitors; 0.93% of 400,000 active; also: potency is read from the fitted curve at half-maximal effect
Target sequence (P11473 whole entry, looked up): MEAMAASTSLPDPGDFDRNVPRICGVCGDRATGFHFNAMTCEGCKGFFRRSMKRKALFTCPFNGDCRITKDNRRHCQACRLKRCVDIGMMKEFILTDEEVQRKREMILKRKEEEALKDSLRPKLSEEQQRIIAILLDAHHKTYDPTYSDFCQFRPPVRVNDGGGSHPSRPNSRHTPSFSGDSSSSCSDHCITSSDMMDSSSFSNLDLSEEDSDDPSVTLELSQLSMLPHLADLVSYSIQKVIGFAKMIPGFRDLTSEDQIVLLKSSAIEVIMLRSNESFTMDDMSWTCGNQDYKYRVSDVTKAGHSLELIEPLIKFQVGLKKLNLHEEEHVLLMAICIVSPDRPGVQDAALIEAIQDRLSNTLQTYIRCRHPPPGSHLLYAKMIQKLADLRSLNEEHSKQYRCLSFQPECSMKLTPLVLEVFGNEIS
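Two reagent solutions held at 4 deg C in the dark were dispensed, compounds pinned at 23 nl, and the mixture incubated 2 h at room temperature. Read-out: fluorescence polarization of VDR–SRC2-3 peptide binding.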
PLK1 PBD inh: blocks phosphopeptide binding to human PLK1 polo-box domain. Plk1 PBD binding of FITC phosphopeptide, fluorescence polarization. Potency, µM, without a hit: max response, negative = inhibition, actives largely listed as inhibitors. 2.8% of 360,000 active. AID 720504; also: potency is read from the fitted curve at half-maximal effect; series mostly up to about 57 µM; nearly all actives have a fitted effect of over 65% in size
G9a block: inhibitors of human histone lysine methyltransferase G9a; G9a H3K9 monomethylation, AlphaScreen, 2 h; AID 504332; Potency, µM (series often up to 102 µM), inactives show top-dose activity, negative = inhibition, actives largely listed as inhibitors; 8.8% of 350,000 active; also: potency is read from the fitted curve at half-maximal effect; nearly all actives have a fitted effect of over 75% in size
Target sequence (Q96KQ7 913-1193 limits assumed): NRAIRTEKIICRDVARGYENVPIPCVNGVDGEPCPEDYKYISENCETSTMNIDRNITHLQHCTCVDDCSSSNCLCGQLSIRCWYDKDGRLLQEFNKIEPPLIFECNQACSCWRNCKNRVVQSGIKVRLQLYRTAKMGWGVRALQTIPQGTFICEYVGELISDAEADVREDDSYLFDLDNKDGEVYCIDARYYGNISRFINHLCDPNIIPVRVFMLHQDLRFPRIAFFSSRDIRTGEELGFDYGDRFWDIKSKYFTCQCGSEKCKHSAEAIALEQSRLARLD
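AlphaScreen read-out: biotin-H3K9 peptide (500 nM) methylation by 20 nM enzyme with 20 uM SAM, 2 h at room temperature after 15 min compound preincubation; anti-monomethyl H3K9 antibody plus donor/acceptor beads, 10 min dark.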
Sfp PPTase inh: blocks B. subtilis Sfp PPTase activity. Q9F4F7. Biochemical Sfp PPTase activity, qHTS. AID 1490. 3.5% of 310,000 active. Potency, µM, inactives show largest response in the series, negative = inhibition, usual class: inhibitors;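 also: the enzyme is Sfp with the accession as filed and its product quenches rhodamine fluorescence; potency is read from the fitted curve at half-maximal effect; 0% = enzyme reaction without inhibitor and -100% = no enzyme wells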
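Compounds were incubated with enzyme (final 15 nM) for 15 min at room temperature before substrate addition started the reaction. Fluorescence at 525 nm excitation, 598 nm emission was recorded immediately and after 30 minutes.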
* = called active by the depositor; ? = inconclusive; / = no result given; [ ] = remark or other dose. Most compounds without a hit are left out; they make up all but 10% or so of the library. Unless noted, calls follow the shape of the dose curve; as a rule, active = well fitted curve in the direction sought with a large enough effect; inconclusive = small, poorly fitted or top-dose-only effect, or another doubt; inactive = no such curve, though single readings can be large; an effect the other way counts as inactive or inconclusive. Unless noted, % is scaled to controls: 0 for no effect and ±100 for the full control effect.

SMILES	Mm-Cpn inhibitor	CCT chaperon mod	VDR inh	PLK1 PBD inh	G9a block	Sfp PPTase inh
COCCN1C(=O)/C(=C/c2ccc(N3CCCC3)cc2)SC1=S	-1%	-2	-3%	26%	-29%	45%
COC1C(O)C(CO)OC1n1cnc2c(NC3CCCCC3)ncnc21 (stereo not drawn)	/	/	7%	/	/	5%
CC(C)c1ccc(Nc2cc(C(=O)NCCc3ccccc3)c3ccccc3n2)cc1	/	/	-5%	/	10%[59 µM]	/
Cc1cccc(C)c1NC(=O)c1sccc1SCC#N	0%	0	-13%	-15%	11µM*	5%
CCCNc1nc(N2CCOCC2)nc(N2CCOCC2)n1	1%	-3	4%	1%	?	18%
COc1ccc(NC(=S)Nc2ccc3nccnc3c2)cc1	-1%	-1	-27%	-25%	?	45µM*
Cn1cc(C(=O)C(=O)NC2CC2)c2ccccc21	/	-5	-6%	27µM*	/	/
CN1C(=O)C(=O)/C(=C(/O)c2ccccc2)C1c1ccc([N+](=O)[O-])cc1 (stereo not drawn)	3%	1	-20%	1%	/	22%
O=C(CC12CC3CC(CC(C3)C1)C2)NCc1ccccc1	0%	2	-19%	-1%	20%	16%
CCN1C(=O)[C@H]2[C@@H]3[C@H](O)[C@H](O)CC(=O)[C@H]3CC[C@H]2C1=O	/	/	/	/	/	24%
CC(=O)N1CCc2cc(C(=O)CN3CCN(C(=O)c4ccco4)CC3)ccc21	0%	0	-21%	-13%	13µM*	18µM*
CCc1nnc(SCC(=O)Nc2ccc(Cl)cc2F)c2cc3occc3n12	/	/	11%	/	-26%[59 µM]	/
COc1ccc(OCc2nc3ccccc3n2Cc2ccccc2Cl)cc1	/	/	-10%	/	-1%[59 µM]	/
CCn1c(=O)cc(SCC(=O)NCCc2cccc(C)c2)c2ccccc21	/	/	1%	/	-35%[59 µM]	/
O=C(O)c1ccc(O)c2ncccc12	-2%	/	/	/	25%[12.7 µM]	/
O=C(CSc1nnc(-c2ccccn2)o1)Nc1ccccc1C(F)(F)F	1%	2	8%	-28%	71µM*	-10%
Cc1ccc(C)c(N2CCN(C(=O)c3cc(S(=O)(=O)N4CCCCCC4)cn3C)CC2)c1	/	/	-2%	/	-4%[59 µM]	/
Clc1cncc(Cl)c1N/N=C/c1ccncc1	1%	-2	-18%	-8%	-3%[59 µM]	14%
COc1ccc(/C=N/c2c(-c3ccc(OC)cc3)nc3n2CCS3)cc1	-1%	0	9%	-2%	10µM*	-20%
CN1C=CC=C/C1=C1\SC(=S)N(CC(=O)O)C1=O	0%	-4	0%	-7%	20µM*	45µM*
CCOc1ccc(NC(=O)Cn2c(=O)n(-c3ccccc3)c(=O)c3c4c(sc32)CCCC4)cc1	/	/	-7%	/	9%[59 µM]	/
CC(C)(C)c1onc(OCP(=O)(O)O)c1CC(N)C(=O)O (stereo not drawn)	/	/	1%	/	5.3µM*	/
Cc1onc(-c2c(Cl)cccc2Cl)c1NC(=O)NNc1c(Cl)cncc1Cl	-1%	2	-12%	-4%	3%	-8%
Cc1ccc(-c2nc(CS(=O)CC(=O)NCc3ccccc3)c(C)o2)cc1 (stereo not drawn)	-3%	1	-10%	-18%	50µM*	-10%
COc1ccc(-c2cc(-c3n[nH]c(=S)n3-c3cc(OC)ccc3OC)[nH]n2)cc1	-2%	0	-20%	-25%	?	?
SMILES	Mm-Cpn inhibitor	CCT chaperon mod	VDR inh	PLK1 PBD inh	G9a block	Sfp PPTase inh
CC1CCc2c(sc(NC(=S)NC(=O)c3ccccc3)c2C#N)C1 (stereo not drawn)	-9%	-1	-6%	24µM*	?	?
C[S+](C)CC[C@H](N)C(=O)O	/	/	-10%	/	-11%[12.7 µM]	2%
CCN1CCn2c3c(c4cc(C)ccc42)CCCC31 (stereo not drawn)	0%	-5	-11%	-14%	20µM*	-19%
Cc1ccc2c(c1)cc(C(=O)NCc1ccc(F)cc1)n2C	/	/	19%	/	5%[59 µM]	/
COC(=O)c1ccc(C(/C=C/[C@@H](C)C(=O)N[C@H](C)CO)NC(=O)OCc2ccccc2)cc1 (stereo partly drawn)	/	/	/	/	/	14%
CC(C)(Oc1ccc(-c2ccco2)cc1)C(=O)O	-3%	/	/	/	?	35µM*
CCc1nc(SC)ncc1C(=O)NCc1cccc(Br)c1	/	/	-8%	/	-4%[59 µM]	/
COc1ccccc1N1CCN(S(=O)(=O)c2c(C)sc3ncn(CC(=O)Nc4ccccc4F)c(=O)c23)CC1	/	/	-11%	/	-19%[59 µM]	/
CCN1CCN(C2=C(NS(=O)(=O)c3ccc(C)cc3)C(=O)c3ccccc3C2=O)CC1	-2%	-1	-3%	-21%	40µM*	-2%
CNC(=O)c1ccsc1NC(=O)c1coc2ccccc2c1=O	-1%	-4	-5%	-7%	50µM*	10%
O=C(Nc1nnc(SCC(=O)N2CCCC2)s1)C1CC(=O)N(c2ccc(F)cc2)C1 (stereo not drawn)	-1%	-1	-15%	-24%	20µM*	?
CCc1ccc(C(=O)NNc2ccc(C)c(Cl)c2)cc1	3%	-1	?	-18%	7.9µM*	-5%
COc1ccc(NC(=S)NC(=O)c2ccccc2Cl)cc1	2%	1	-19%	27µM*	?	-13%
O=C(c1ccco1)N1CCN(C(=O)c2cc3cc([N+](=O)[O-])ccc3oc2=O)CC1	1%	1	-7%	?	50%[12.7 µM]	11%
Cc1cc(/N=C/C=C2\N(C)c3ccccc3C2(C)C)n(CCC#N)n1	0%	-2	-9%	3%	50µM*	7%
COc1cc2c(cc1OC)C(C)N(C(=O)Cn1ncc3c1-c1ccccc1OC3)CC2 (stereo not drawn)	-1%	-1	-8%	-11%	79µM*	4%
Cc1cccc(NC(=O)C2CCCN(S(=O)(=O)c3c(C)n[nH]c3C)C2)c1 (stereo not drawn)	/	/	-8%	/	29%[59 µM]	/
Cc1nnnn1/C(=C\c1ccccc1)C(=O)OCC(=O)Nc1ccc(Cl)cc1F	-1%	0	40µM*	-29%	50µM*	/
CN(CC#CC1(O)c2ccccc2-c2ccccc21)Cc1ccccc1	0%	-1	-17%	-2%	1.6µM*	45µM*
CC1(C)O[C@H]2[C@@H](O1)[C@@H](C(=O)Nc1ccccc1C(F)(F)F)O[C@@H]1OC(C)(C)O[C@@H]12	/	/	15%	/	6%[59 µM]	/
Cc1ccc(NC(=O)CSc2nnc(-c3cccnc3)s2)cc1	-18%	1	1%	-5%	79µM*	-4%

Assay outcomes: PubChem BioAssay, National Center for Advancing Translational Sciences (NCATS)
